The values below come from PubChem BioAssay AID463173 (ICCB-Longwood Screening Facility, Harvard Medical School, 2010).

Among all 52,000 compounds or so, about 1,700 (3.3%) were called active. The sample as a whole holds a higher share of actives than the screen did. A number with no mark means an inactive call. No stated cut-off is given here; in the data, active means survival mostly below about 52% (no sharp cut-off); inactive means mostly above about 56%.

The test deals with Wild type. The test is described as follows: S. aureus survival, RN4220 and DeltatarO strains – OD600, teichoic acid synthesis inhibitors, primary screen (AID 463173). The settings on record: S. aureus RN4220 wild type/DeltatarO growth, OD600, 18 h, active compounds read low, screened at 18.75 µg/mL (by protocol).
With `CCN(CC)C(=O)c1ccc(Nc2nnc(-c3ccc(C)c(S(=O)(=O)NC)c3)c3ccccc23)cc1`, the survival is 79%.

Consider `CCC(=O)N1CCc2cc(Br)cc(S(=O)(=O)N3CCN(c4ccccc4OC)CC3)c21`, for which the survival is 72%.

Turning to `CCCOc1cccc(C(=O)Nc2ccc(-c3nc4ccccc4s3)c(Cl)c2)c1`, the survival was 65%.

On to `COc1cc2c(-c3ccccc3Cl)nc3c(c(C)nn3-c3ccccc3)c2cc1OC`, for which the survival is 73%.

As to `CC1CCN(S(=O)(=O)c2ccc3nc(N4CCN(c5ccccc5)CC4)ccc3c2)CC1`, the survival is 77%.

`CCc1nc2ccccc2n1CCCCOc1cccc(C)c1`: the survival was 12% (active).

As for `CCC(C(=O)NC1CCCCC1)n1c(SCc2ccccc2F)nc2ccncc21` (stereo unspecified), the survival is 73%.

With `CCC(C)(C)NC(=O)C1CCN(S(=O)(=O)c2ccc3c(c2)CCCN3C(C)=O)CC1`, the survival is 71%.

In the case of `CCOC(=O)N1CCN(C(=O)c2cnn(-c3cccc(F)c3)c2-n2cccc2)CC1`, the survival was 81%.

`CC(C)NS(=O)(=O)c1ccc(OCC(=O)N2CCN(c3ccccc3F)CC2)cc1`: the survival was 89%.

On to `CCOc1ccccc1N1CC(c2nc3ccccc3n2CCCCOc2cc(C)ccc2C)CC1=O` (stereo unspecified), for which the survival is 43%.

`CCOc1ccc(-c2cc(NC(=O)Nc3cccc(C(C)=O)c3)c(C(=O)OC)s2)cc1`: the survival was 81%.

Take `CCCOC(=O)c1cccc(Nc2nc(C(=O)OCC)nc3ccccc23)c1`: the survival was 44%.

Turning to `CCCN(CCC)CCNC(=O)c1cc2c(-c3ccc(Cl)cc3)nn(C)c2s1`, the survival was 81%.

`COCCn1c(SCC(=O)Nc2sc(C)c(C)c2C#N)nnc1C(C)C`: the survival was 103%.

Regarding `Cc1cccc(C)c1OCCCCn1c(C2CC(=O)N(c3ccc(F)cc3)C2)nc2ccccc21` (stereo unspecified), the survival is 34%.

For the molecule `COc1cccc(C2C=C(c3ccc(C)c(C)c3)Nc3nnnn32)c1OC` (stereo unspecified), the survival is 71%.

Turning to `O=C(c1ccco1)n1nc(-c2ccc(Cl)cc2)nc1NCc1ccccc1`, the survival is 74%.

As for `COc1ccc2sc(N)nc2c1`, the survival was 115%.

Regarding `CCOc1ccc(C(=O)/C=C/c2cn(CC(O)CN3CCc4ccccc43)c3ccccc23)cc1` (stereo unspecified), the survival is 69%.

Consider `CCOC(=O)C1CCN(c2c(C(=O)c3ccc(C)cc3)cnc3ccc(F)cc23)CC1`, for which the survival was 3% (active).

As for `CCOc1ccc(CCNC(=O)c2ccc3c(c2)nc2n3CCOC2)cc1OCC`, the survival is 63%.

As to `N#CCCCn1c(=O)oc2ccccc21`, the survival is 84%.

For the molecule `Cc1c(C(=O)Nc2ccc(-n3c(C)nc4ccccc4c3=O)cc2)cccc1[N+](=O)[O-]`, the survival is 80%.

On to `Cc1nn(C)c(C)c1CCNC(=O)Nc1cccc(Cl)c1C`, for which the survival was 63%.

On to `Cc1nc2ccccn2c(=O)c1NC(=O)c1ccc(C(F)(F)F)cc1`, for which the survival was -2% (active).

Take `CC(C)CN(CC(C)C)CC(O)Cn1cc(/C=C/C(=O)c2ccccc2)c2ccccc21` (stereo unspecified): the survival is 40%.

Turning to `O=C(Nc1ccccc1)c1cn(-c2ccccc2)nc1-c1ccccc1`, the survival was 86%.

In the case of `O=C(NCCCN1CCCCC1)c1cc(Sc2ccc(Cl)cc2)nc2ccccc12`, the survival is -1% (active).

As to `CC(C)(C)c1ccc(OCCCC(=O)N2CCOCC2)cc1`, the survival is 102%.

Regarding `Cc1ccc(S(=O)(=O)c2nc(-c3ccccc3)oc2N2CCCCCC2)cc1`, the survival is 6% (active).

On to `CCCCN(C)C(=O)Cn1ncc2c([nH]c3ccc(C)cc32)c1=O`, for which the survival was 81%.

Take `COc1ccc(CNC(=O)c2cnn(-c3ccc(OC)cc3)c2C2CCN(C(=O)OC(C)(C)C)CC2)cc1`: the survival was 76%.

Turning to `COC(=O)c1ccc(NC(=O)CSc2cn(CC(=O)N3CCCCC3)c3ccccc23)cc1`, the survival was 89%.

For `CCOC(=O)c1ccc(NC(=O)c2noc3c2CCCC3)cc1`, the survival is -2% (active).

For the molecule `Cc1ccc(C(=O)Nc2nnc(S(=O)(=O)N3c4ccccc4CC3C)s2)cc1` (stereo unspecified), the survival is 38%.

Consider `CCN(C(=O)CSc1nc(-c2ccccc2)no1)c1ccccc1`, for which the survival was 85%.

Take `Cc1c(-c2ccccc2)c(=O)oc2ccc(OC(=O)N3CCOCC3)cc12`: the survival was 78%.

With `CCCCn1cnc2cc(NCc3ccccc3Cl)ccc21`, the survival was -16% (active).

As for `O=C(c1ccc(F)cc1)N1c2ncnn2C2(CCCCC2)[C@@H]2CCCC[C@@H]21`, the survival is 82%.

For `Cc1cccc(-c2nc(CCNC(=O)Cc3ccccc3)cs2)c1`, the survival is -1% (active).

Consider `COc1cc(CNc2ccc3c(c2)ncn3C(C)C)cc(OC)c1OC`, for which the survival is 66%.

In the case of `COc1ccc(Br)cc1C1Sc2ccccc2NC2=C1C(=O)c1ccccc12` (stereo unspecified), the survival was 41%.

For `O=C(CCn1c(=O)c2ccccc2n(Cc2cccc(Cl)c2)c1=O)NCCc1ccccc1`, the survival is 74%.

Take `Cc1ccc(C(=O)N(c2ccc(C)cc2)S(=O)(=O)c2ccc(Cl)cc2)cc1`: the survival was 73%.

On to `O=C(CSc1nc(-c2ccccc2)cn1-c1ccccc1)Nc1ccccc1`, for which the survival was 68%.

With `COc1cccc(CNC(=O)c2ccc(NC(=O)N3CCCCc4ccccc43)cc2)c1OC`, the survival was 73%.

`COc1cccc(-c2nc(CS(=O)(=O)CC(=O)NCc3cccc(Cl)c3)c(C)o2)c1`: the survival is 82%.

Consider `Cc1ccc(-c2nc3c(C)cccn3c2Nc2ccccc2C)s1`, for which the survival was -2% (active).

Take `Cc1ccc(OCC(=O)Nc2ccc3nc(SCCOc4ccccc4)sc3c2)cc1`: the survival was 99%.

On to `CCn1c(=O)n(-c2ccc3c(c2)OCO3)c2nc(-c3ccc(C(C)C)cc3)nc(C(N)=O)c21`, for which the survival is 130%.

On to `CCOc1ccc(NS(=O)(=O)c2ccc3[nH]cc(C(=O)N(C)Cc4ccccc4)c(=O)c3c2)cc1`, for which the survival was 1% (active).

As to `COc1ccc(C(=O)c2sc(Nc3cc(Cl)ccc3C)nc2N)cc1OC`, the survival was 129%.

Turning to `Cc1ccccc1Cn1c(-c2cccs2)nc2ccccc21`, the survival was 26% (active).

For the molecule `COc1ccc(S(=O)(=O)c2c(Nc3ccc(C)cc3)sc(C(=O)c3ccc4c(c3)OCO4)c2N)cc1`, the survival is 143%.

Take `O=C(CCCCCn1c(=O)c2sccc2n(Cc2ccc(Cl)cc2)c1=O)NCc1ccc2c(c1)OCO2`: the survival is 86%.
